High-throughput results (PubChem BioAssay)
NS1 function inh = influenza NS1 inhibition. actives 0.4% (n = 270,000). Potency, µM (top dose mostly 46.1 µM); calls by dose curve; further: actives are rising curves; nearly all actives have a fitted effect of over 50% in size
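Compounds were scored for reversing the slow growth caused by influenza A NS1 in S. cerevisiae, measured by optical density at 600 nm. Assay medium contained 2% galactose at pH 6.0; NS1-free yeast of the same strain were the positive control.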
Pf growth 48h = P. falciparum growth inhibition at 48 hours (one generation) | actives 5.9% (n = 310,000) | Potency, µM (top dose mostly 28.7 µM), hits mostly inhibitors | P. falciparum luciferase growth in erythrocytes, 48 h
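Read-out is firefly luciferase luminescence from an integrated reporter in P. falciparum, so falling signal marks reduced parasite growth. Infected erythrocytes were at 2% hematocrit and 0.1% parasitemia (final) in Albumax-supplemented RPMI 1640.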
RE007 growth inh = less growth of the S. pombe RE007 Vpr strain | Potency, µM (doses to about 92.2 µM), hits mostly inhibitors | AID 651644 | S. pombe RE007 Vpr strain, BacTiter-Glo ATP luminescence, 24 h | actives 0.21% (n = 360,000); active means well fitted falling curve with a large enough effect; inconclusive means small, poorly fitted or top-dose-only effect; inactive means no such curve, though single readings can be large or run the other way; further: nearly all actives have a fitted effect of over 50% in size
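Fission yeast strain RE007, carrying one chromosomally integrated HIV-1 vpr copy, was seeded at OD 0.01 in PMG+AL medium with 23 nL pinned compound. After 24 h at 30 °C and 99% humidity, viability was read by BacTiter-Glo luminescence.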
Pf growth 96h = P. falciparum growth inhibition at 96 hour, primary screen for plastid delayed-death inhibitors. P. falciparum luciferase reporter growth, 96 h. Potency, µM (top dose mostly 28.7 µM), usual class: inhibitors. actives 6.9% (n = 320,000)
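Delayed-death screen, second-generation endpoint: infected erythrocytes, 2% hematocrit, 0.05% parasitemia final; 96 hours at 37 C, 5% CO2; luciferase detection reagent; luminescence decrease equals reduced growth.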
SARS PLP yeast = blocks SARS-CoV papain-like protease in a yeast assay; S. cerevisiae expressing SARS-CoV PLpro, growth rescue; Potency, µM (highest dose often 32.9 µM), actives largely listed as activators; actives 0.19% (n = 330,000); calls by dose curve; further: nearly all actives have a fitted effect of over 55% in size
Each line names hits and unclear results; the compound was inactive in the other large screens. Sampled rows, rich in hits. Any-hit rate of the full collection: about 9.5%. Unless noted, the call rests on the fitted dose curve; in most records, active means well fitted inhibition curve with a large enough effect; inconclusive means small, poorly fitted or top-dose-only effect, or another doubt; inactive means no such curve, though single readings can be large or run the other way.

CC1(C)CC(=O)C2=C(C1)OC(N)=C(C#N)C2c1ccoc1 (configuration not stated)	none (no result: NS1 function inh)
CCOC(=O)C1=C(c2ccccc2)NC(SCC(=O)Nc2ccc(C)cc2)=C(C#N)C1c1ccco1 (configuration not stated)	Pf growth 48h inconclusive (no result: Pf growth 96h, SARS PLP yeast)
CC1CCCN(S(=O)(=O)c2ccc(NC(=O)c3cccc(-n4cnnn4)c3)cc2)C1 (configuration not stated)	Pf growth 48h 11.7µM
CCCC1O[C@@H]2C[C@H]3[C@@H]4CCC5=CC(=O)C=C[C@]5(C)C4[C@@H](O)C[C@]3(C)[C@]2(C(=O)CO)O1 (some centres not stated)	none (no result: Pf growth 48h, RE007 growth inh, Pf growth 96h, SARS PLP yeast)
COC(=O)c1sc(=S)n(-c2ccccc2OC)c1N	Pf growth 96h inconclusive
CCOc1ccccc1NC(=O)C(=O)CC(=O)c1ccc(OC)cc1	none (no result: Pf growth 48h)
COC(=O)c1ccccc1-c1c2ccc(=N)cc-2oc2cc(N)ccc12	Pf growth 48h 1.3µM, Pf growth 96h 0.33µM (no result: NS1 function inh)
CC(C)Cc1nnc(NC(=O)CCC(=O)NC2CCCCCC2)s1	none
COP(=O)(OC)C(NC(=O)Nc1ccccc1)c1ccccc1 (configuration not stated)	none
CCC(=O)c1ccc(N2CCCCC2)c(F)c1	Pf growth 96h 8.3µM
COc1cc(C(=O)NC(=S)Nc2ccc3[nH]c(=O)[nH]c3c2)cc(OC)c1OC	none
CC(C)Oc1ccc(S(=O)(=O)N2CCCCC2)cc1NC(=O)CN1C(=O)NC2(CCCC2)C1=O	Pf growth 48h 12µM, Pf growth 96h inconclusive (no result: NS1 function inh)
CCn1cc([N+](=O)[O-])c(C(=O)N2N=C(c3ccc(O)c(OC)c3)CC2c2ccccc2O)n1 (configuration not stated)	NS1 function inh inconclusive, Pf growth 48h inconclusive, Pf growth 96h 14.7µM
Cc1cccc(NC(=O)C(Cc2ccccc2)c2nn[nH]n2)c1C (configuration not stated)	Pf growth 48h inconclusive, Pf growth 96h 8.28µM
COc1cc(OC)cc(-c2noc([C@@H]3O[C@H](CO)[C@@H](O)[C@H]3O)n2)c1	none (no result: NS1 function inh, Pf growth 48h, Pf growth 96h, SARS PLP yeast)
O=[N+]([O-])c1ccccc1S(=O)(=O)N1CCN(S(=O)(=O)c2ccc3c(c2)OCCO3)CC1	none (no result: NS1 function inh, Pf growth 48h, RE007 growth inh, Pf growth 96h)
COc1cc2c(cc1OC)CN(C(=O)c1cccs1)CC2	Pf growth 48h 0.657µM
c1ccc(-n2nnnc2SCCCSc2nc3ccccc3s2)cc1	Pf growth 96h 4.1µM (no result: Pf growth 48h)
c1ccc(-c2nc(NCCCn3ccnc3)c3oc4ccccc4c3n2)cc1	Pf growth 48h 3.3µM, Pf growth 96h 2.3µM
COc1cccc(N2CC(O)=C(c3nc4ccccc4s3)C2=N)c1	none
CCC1CCCCN1Cc1c(O)ccc2c(=O)c(-c3ccccc3OC)coc12 (configuration not stated)	none (no result: NS1 function inh, Pf growth 48h, Pf growth 96h, SARS PLP yeast)
CCOc1ccc2nc(NC(=O)Nc3ccccc3)sc2c1	none (no result: Pf growth 48h)
COc1ccc(C2=NN(C(=O)CN3CCCCC3)C(c3ccc(OC)cc3)C2)cc1 (configuration not stated)	Pf growth 48h inconclusive, Pf growth 96h inconclusive
CC(C)Oc1ccc(S(=O)(=O)N2CCCCC2)cc1NC(=O)CN1C(=O)NC(C)(C2CC2)C1=O (configuration not stated)	Pf growth 48h inconclusive (no result: NS1 function inh)
CCCc1ccc(NC(C)C(=O)Nc2ccc(S(=O)(=O)N3CCOCC3)cc2)cc1 (configuration not stated)	Pf growth 48h inconclusive, Pf growth 96h 5.22µM (no result: NS1 function inh)
Cc1nn(-c2ccc(C(F)(F)F)cn2)c(C)c1Oc1ccccc1O	Pf growth 96h 8.28µM (no result: Pf growth 48h)
Cc1cccc(C(=O)NC2CCN(CC(=O)Nc3ccccc3Cl)CC2)c1	none
COc1ccc(N=C2S/C(=C\c3ccc(C)s3)C(=O)N2CC(C)C)cc1	Pf growth 48h inconclusive, Pf growth 96h inconclusive
Cc1nn(C)c2ncc(C(N)=O)c(Oc3ccc(Cl)cc3)c12	none
CC(C)(C)n1nnnc1C(c1ccncc1)N(Cc1ccccc1)Cc1ccco1 (configuration not stated)	Pf growth 48h 13.1µM (no result: Pf growth 96h)
COc1ccc(-n2c(COc3ccc(C)cc3)n[nH]c2=S)cc1	Pf growth 96h 0.465µM
Cc1cccc(S(=O)(=O)c2c(N)n(Cc3ccco3)c3nc4ccccc4nc23)c1	Pf growth 48h 8.28µM
COc1ccc(CN2C(=O)c3ccc(C(=O)O)cc3C2=O)cc1	Pf growth 96h 9.3µM (no result: Pf growth 48h)
CCn1cc([N+](=O)[O-])c(C(=O)N2N=C(c3ccc(Cl)c(Cl)c3)CC2c2ccccc2O)n1 (configuration not stated)	Pf growth 48h 3.7µM, Pf growth 96h inconclusive (no result: NS1 function inh)
COc1cc(CNCCc2ccc(S(N)(=O)=O)cc2)ccc1OCC(=O)N1CCCCC1	Pf growth 96h 4.1µM
Cc1ccc(NC(=O)c2ccc3nc(N4CCOCC4)sc3c2)c(Cl)c1	none
CCC1=C(OC(=O)N(CC)CC)N2C(=O)OC(=NCC(=O)OC)[C@]2(Cc2ccccc2)[C@H]2C1=CC[C@H]1C(=O)NC(=O)[C@H]12	Pf growth 48h inconclusive, Pf growth 96h inconclusive
